Experimental data from PubChem BioAssay AID720513 (Broad Institute, 2013).
Hit rate of the full screen: of about 2,100 compounds, about 480 (23%) were called active. Inconclusive results (about 5%) are left out.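 Rule for the calls: active = fitted curve reaches 40% activation at or below the top valid concentration, in every replicate test; inconclusive = replicate tests disagree on the call; inactive = the rest, including activity in the opposite direction.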 A selection follows. Potency and affinity values are given separately.

assay: activators raising PGC1a acetylation in cells, dose response, cell-based, cherry-picked samples, set 6 (AID 720513); conditions: U2OS PGC1a acetylation AlphaLISA, overnight, 0 = neutral, -100 = inhibitor control; series mostly up to 19.5 µM;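 note: cells made to overexpress flag tagged PGC1a plus GCN5 acetyltransferase by viral infection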

outcome, inactive:
C[C@@H]1CN([C@H](C)CO)C(=O)c2cc(C#CC(C)(C)O)cnc2O[C@H]1CN(C)C(=O)c1ccccc1F
COc1ccc(S(=O)(=O)N(C)C[C@H]2Oc3c(NS(=O)(=O)c4ccc(C)cc4)cccc3C(=O)N([C@H](C)CO)C[C@H]2C)cc1
Cc1noc(C)c1NC(=O)N(C)C[C@H]1Oc2c(NC(=O)c3nc4ccccc4s3)cccc2C(=O)N([C@H](C)CO)C[C@H]1C
Cc1ccc(-c2cnc3c(c2)C(=O)N([C@@H](C)CO)C[C@@H](C)[C@H](CN(C)C)O3)cc1
Cc1nn(C)c(C)c1N1C(=O)c2cccc3c(Br)ccc(c23)C1=O
CCC(=O)N1C[C@H](C)[C@@H](OC)CN(C)C(=O)c2cc(NC(=O)Nc3cccc(F)c3)ccc2OC[C@H]1C
C[C@H](CO)N1C[C@H](C)[C@@H](CN(C)Cc2ccc(Oc3ccccc3)cc2)Oc2ccc(N(C)C)cc2CC1=O
O=C(O)CSCC(=O)NCc1ccc(Cl)cc1Cl
Cc1cc(Br)ccc1NC(=O)CN(C)C(=O)CCSc1ccc(F)cc1
Cc1ccc(S(=O)(=O)N2CCN(C(=O)N3CCOCC3)CC2)cc1C
CC(=O)CS(=O)(=O)c1ccc(Oc2ccc(S(=O)(=O)CC(C)=O)cc2)cc1
COc1ccccc1N1CCN(c2ccc(-c3ccccc3)nn2)CC1
CCN(CC)C(=O)CSc1nnc(-c2cccnc2)n1Cc1ccccc1
Cn1c(CO)cnc1SCC(=O)c1ccc(Cl)cc1
Cc1ccc(S(=O)(=O)N[C@H]2C=C[C@@H](CC(=O)NCCN3CCCCC3)O[C@H]2CO)cc1
Cc1ccc(S(=O)(=O)NC2=NCCCCC2)cc1
Cc1ccc(S(=O)(=O)N[C@H]2C=C[C@H](CC(=O)NCCN3CCCCC3)O[C@H]2CO)cc1
Cc1ccc2c(Cl)cc(Cl)c(OCc3c(C)noc3C)c2n1
COc1ccc(-n2c(SCC#N)nnc2-c2cccnc2)cc1
COc1ccc(-c2cc(-c3ccccc3)c(C#N)c(S(C)=O)n2)cc1 (stereo unspecified)
O=C(CC(C(=O)O)c1c[nH]c2ccccc12)c1ccccc1 (stereo unspecified)
CN(NC(=O)c1ccccc1)C1=NS(=O)(=O)c2ccccc21
COc1ccc(-c2cc(C(F)(F)F)nc(S(C)(=O)=O)n2)cc1
C=CCNS(=O)(=O)c1cccc2cc(C(=O)O)c(O)cc12
O=C(C=Cc1ccccc1)CC(c1ccccc1)N1CCOCC1 (stereo unspecified)
CCCCOc1ccc(C(=O)C(CN2CCOCC2)c2ccccc2)cc1 (stereo unspecified)
